Source: PubChem BioAssay (NCI)
About 79,000 compounds went through this panel and 15% of them were active in at least one assay; those are over-represented in the sample as a whole. Activity calls are given as the source filed them. Rule as the data show it: active = growth inhibition above about 70%; inactive = the rest.

Test: NCI Yeast Anticancer Drug Screen. Data for the mlh1 strain (AID 171);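 also: 0% = growth of vehicle-treated control cultures of the same strain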
Settings: S. cerevisiae mlh1 strain growth inhibition, stronger effect = higher value
Protocol: Growth inhibition of yeast strains with defined genetic alterations is measured as a screen for potential anti-cancer activity. Selected strains with alterations in DNA damage repair or cell cycle control were exposed to compounds and growth inhibition was measured relative to vehicle treated controls. The strain used in this assay is mlh1

Measured: growth inhibition

O=c1c2ccccc2ncn1COCc1ccccc1
inactive: at 1.2 µM 0% | at 3.7 µM 12% | at 11.0 µM -4% | at 33.0 µM 6% | at 100.0 µM 27%

CNC(=O)OCc1c(COC(=O)NC)c(-c2ccc(Cl)c(Cl)c2)n2c1CCC2
active: at 33.0 µM 98% | at 100.0 µM 97%
inactive: at 1.2 µM -94% | at 3.7 µM -90% | at 11.0 µM -81%

O=Nc1cccnc1N=O
active: at 11.0 µM 83% | at 33.0 µM 98% | at 100.0 µM 99%
inactive: at 1.2 µM 5% | at 3.7 µM 21%

NNc1c(F)c(F)cc(F)c1F
inactive: at 1.2 µM -12% | at 3.7 µM -7% | at 11.0 µM -6% | at 33.0 µM 5% | at 100.0 µM 42%

O=[N+]([O-])c1cccc([N+](=O)[O-])c1S(=O)(=O)c1ccccc1
inactive: at 1.2 µM -1% | at 3.7 µM 22%
active: at 11.0 µM 76% | at 33.0 µM 97% | at 100.0 µM 95%

Clc1ccc(SC(/C=C/NNC2=NC(c3ccccc3)C(c3ccccc3)=NN2)c2ccccc2)cc1 (stereo not given)
inactive: at 1.2 µM -3% | at 3.7 µM 5% | at 11.0 µM -4% | at 33.0 µM 31%
active: at 100.0 µM 84%

Cc1ccc2ccc(O)cc2c1
inactive: at 1.2 µM -9% | at 3.7 µM -19% | at 11.0 µM -27% | at 33.0 µM -24% | at 100.0 µM 68%

Oc1ccc(NCn2c(=S)sc3ccccc32)cc1
active: at 100.0 µM 97%
inactive: at 1.2 µM -44% | at 3.7 µM -23% | at 11.0 µM -9% | at 33.0 µM 63%
